# A selection: hits, their analogues and other compounds. The true share with any hit is near 4.3%.
# Wnt bcat act: activates Wnt/beta-catenin signaling in a reporter cell assay; activator, plate reader; activation, % at 9.35 µM; actives 1.2% (n = 300,000); in the data active = activation above about 30%, passing the limit was not always enough; inconclusive = no clear call, values can overlap the other calls
# MITF TRPM1 HTS: activators of MITF-driven TRPM1 promoter activity in SK-MEL-5 cells; SK-MEL-5 TRPM1-promoter luciferase, 24 h; % of positive control, neutral wells = 0; activation, % at 12.5 µM; actives 0.75% (n = 300,000); AID 588334;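 active = mean activation of at least 80% with every replicate also reaching 80%; inconclusive = mean reaches 80% but some replicate falls short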
# SMARCA2 activ: activators of SMARCA2 function. MG213 cells, MMTV-luciferase reporter, dexamethasone, overnight. activation, % at 9.1 µM. actives 1% (n = 370,000); in the data active = activation above about 7.8%
# FGF22 binding: binders of recombinant human FGF22 by thermal shift. Q9HCT0. SYPRO orange fluorescence; percent of sucrose octasulfate shift, DMSO zero. activity (Tm shift, normalised), % at 9.99 µM. actives 1.5% (n = 340,000). AID 651658;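 active = mean Tm shift, scaled 0 neutral to 100 positive control, at about 1.3% or above, every replicate too, limit read from the data; inconclusive = no clear call, values can overlap the other calls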
# Target sequence (Q9HCT0 whole entry, looked up): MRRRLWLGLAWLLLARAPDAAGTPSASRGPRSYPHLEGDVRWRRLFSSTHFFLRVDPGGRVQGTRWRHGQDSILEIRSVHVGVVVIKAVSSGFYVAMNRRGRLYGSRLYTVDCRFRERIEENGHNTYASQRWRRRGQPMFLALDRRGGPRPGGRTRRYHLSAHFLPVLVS
# esBAF inh: SWI/SNF esBAF complex inhibition; actives 2% (n = 350,000); mouse ES cells, Bmi1-luciferase knock-in reporter, 24 h; 100% = twice the neutral-well signal; reporter increase, % at 12.5 µM; in the data active = activation above about 40%; inconclusive = no clear call, values can overlap the other calls;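 also: a rise in the Bmi1 reporter signal indicates esBAF inhibition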
# MLL AF4-AF9 inh: inhibitors of human MLL-AF4/AF9 interaction; P42568; AlphaScreen, biotin-AF4 peptide binding to FLAG-AF9; inhibition, % at 10 µM; actives 0.47% (n = 350,000);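 active = every replicate reaching a set inhibition limit, whatever the replicate mean, cut at about 25% in these data; inconclusive = mean inhibition reaches that limit but some replicates miss it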
# Target sequence (P42568 whole entry, looked up): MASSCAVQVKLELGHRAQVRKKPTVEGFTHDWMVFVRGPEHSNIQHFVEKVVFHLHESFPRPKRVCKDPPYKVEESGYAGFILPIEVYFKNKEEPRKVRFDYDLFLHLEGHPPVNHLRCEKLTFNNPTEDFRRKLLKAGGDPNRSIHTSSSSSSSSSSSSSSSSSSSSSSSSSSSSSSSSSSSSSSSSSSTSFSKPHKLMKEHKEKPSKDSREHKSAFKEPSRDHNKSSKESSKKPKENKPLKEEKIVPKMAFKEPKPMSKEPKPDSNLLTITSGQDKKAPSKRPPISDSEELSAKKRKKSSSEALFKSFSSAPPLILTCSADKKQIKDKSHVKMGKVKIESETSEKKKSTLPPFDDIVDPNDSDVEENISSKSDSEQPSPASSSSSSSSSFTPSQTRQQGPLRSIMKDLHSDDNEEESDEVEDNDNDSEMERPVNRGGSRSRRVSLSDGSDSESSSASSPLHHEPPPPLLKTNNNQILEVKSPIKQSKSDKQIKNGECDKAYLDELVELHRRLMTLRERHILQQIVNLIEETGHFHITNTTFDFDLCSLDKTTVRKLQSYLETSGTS
# esBAF Ring1 qPCR: esBAF inhibition confirmed by Ring1 de-repression; 550 tested, under 10 active; fold change at 33 µM; shares compounds with esBAF inh; mouse ESC E14, Ring1 mRNA RT-qPCR fold change;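 active = Ring1 gene expression raised more than 2-fold over untreated cells in both replicates at either tested dose; inconclusive = only one replicate above 2-fold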;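 also: Ring1 transcript normalised to actin housekeeping signal by TaqMan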
# Fgf4 repress: represses Fgf4 in mouse ESCs, confirming esBAF inhibition. shares compounds with esBAF inh. mouse ESC E14, Fgf4 mRNA qPCR fold change; active compounds read low. Fgf4 expression fold change at 33 µM. actives 4% (n = 550);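 active = Fgf4 expression under 0.8 fold of control in both repeat measurements at one or both tested doses; inconclusive = under 0.8 fold in just a single repeat measurement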;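 also: Fgf4 transcript normalised to actin in duplex TaqMan qPCR; cells exposed to compound for 24 h before lysis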
# esBAF Bmi1 qPCR: de-represses Bmi1 in mouse ESCs, confirming esBAF inhibition | 550 tested, under 10 active | mouse ESE14 ES cells, Bmi1 mRNA qPCR fold; active compounds read high | AID 743180 | shares compounds with esBAF inh | fold change at 33 µM;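 active = Bmi1 expression fold change above 6 at either tested concentration, seen in replicate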;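 also: higher fold means more Bmi1 de-repression and stronger esBAF inhibition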
# A549 cytotox: kills or reduces viability of A549 cells; AID 743188; 550 tested, under 10 active; cell viability change % (negative = cytotoxic), % at 25 µM, hits read low; shares compounds with esBAF inh; A549 cytotoxicity, plate reader; call rule not given here
# HepG2 cytotox SP: kills or reduces viability of HepG2 cells. shares compounds with esBAF inh. HepG2 cytotoxicity, plate reader; active compounds read low. activity change, negative = inhibition, % at 25 µM. actives 4% (n = 550). AID 743189; in the data active = activity change below about -50%
# HEK293 cytotox SP: HEK293 cell cytotoxicity at single point. plate reader. shares compounds with esBAF inh. AID 743190. activity change, negative = inhibition, % at 25 µM, hits read low. actives 3% (n = 550); in the data active = activity change below about -38%, passing the limit was not always enough
# Hits are given with their value; . = inactive; ? = inconclusive; / = not tested or not shown.
SMILES,Wnt bcat act,MITF TRPM1 HTS,SMARCA2 activ,FGF22 binding,esBAF inh,MLL AF4-AF9 inh,esBAF Ring1 qPCR,Fgf4 repress,esBAF Bmi1 qPCR,A549 cytotox,HepG2 cytotox SP,HEK293 cytotox SP
Cc1nc(/C=C/c2ccccc2)cc(/C=C/c2ccccc2)n1,.,.,.,/,.,/,/,/,/,/,/,/
c1ccc(-c2cc3ccccc3[nH]2)cc1,.,96,.,.,54,.,.,.,.,.,.,.
CC(C)C(=O)N1CCN(c2nc3ccc(Cl)cc3s2)CC1,.,.,.,.,80,.,.,.,.,.,.,.
Cc1ccc(NC(=O)Nc2ccc(F)cc2)cc1Cl,.,.,.,43,68,.,.,.,.,.,.,.
CCCc1nc2c3ccccc3ccn2c1Cc1ccc(C)cc1,.,/,.,.,101,.,.,.,.,.,-56,.
CN1C(=O)c2cc(NC(=O)Nc3ccccc3)ccc2OC[C@H]2O[C@@H](CC(=O)N[C@H]3CCN(Cc4ccccc4)C3)CC[C@@H]21,/,/,.,/,/,/,/,/,/,/,/,/
CN(C)c1ccc(CN(C(=O)c2cc3ccccc3oc2=O)C2CCS(=O)(=O)C2)cc1 (stereo not drawn),.,.,.,.,70,.,.,.,.,.,.,.
Cc1ccsc1CN(C)C(=O)C1CCC(=O)N(CCc2cccc(F)c2)C1 (stereo not drawn),.,.,.,.,65,.,.,.,.,.,.,.
O=C(C[C@@H]1C=C[C@H](NC(=O)C2CCOCC2)[C@H](CO)O1)NCc1ccccc1Cl,/,/,/,/,/,.,/,/,/,/,/,/
CCCS(=O)(=O)N1CCC(C(=O)NC2CCC(C)CC2)CC1 (stereo not drawn),/,.,.,/,56,/,.,.,.,.,.,.
CC(C)C#Cc1ccc2c(c1)O[C@H](CN(C)C(=O)C1CC1)[C@@H](C)CN([C@H](C)CO)S2(=O)=O,/,/,/,.,.,.,/,/,/,/,/,/
C[C@@H]1CN([C@@H](C)CO)C(=O)c2cc(/C=C/c3ccccc3)cnc2O[C@H]1CN(C)Cc1ccc2c(c1)OCO2,/,/,/,.,.,.,/,/,/,/,/,/
O=C1NCCC/C1=N/Nc1cc(F)ccc1F,.,.,.,.,60.1,.,.,.,.,.,-54.9,.
C[C@H](CO)N1C[C@H](C)[C@@H](CN(C)C(=O)NC2CCCCC2)OCCCC[C@H](C)Oc2ccc(NC(=O)CCC(F)(F)F)cc2C1=O,/,/,/,.,.,.,/,/,/,/,/,/
Cc1cc(C)cc(NC(=O)OC2CCC23CCCCC3)c1 (stereo not drawn),/,/,.,/,/,/,/,/,/,/,/,/
CC(C)c1ccc(CNc2ncccn2)cc1,.,/,.,.,54.9,.,.,.,.,.,.,.
Cc1nn(Cc2c(F)c(F)c(F)c(F)c2F)c(C)c1NC(=O)c1ccc(COc2cc(Cl)ccc2Cl)cc1,.,.,.,/,47.0,/,.,.,.,.,.,.
CCN1[C@H](C(=O)NCC(F)(F)F)[C@@H](CO)[C@@H]2Cn3c(ccc(-c4ccccc4)c3=O)[C@@H]21,/,/,/,.,.,/,/,/,/,/,/,/
CCCNC(=O)C[C@@H]1CC[C@@H]2[C@H](COc3ccc(NC(=O)c4ccc5c(c4)OCO5)cc3C(=O)N2C)O1,/,/,/,.,.,.,/,/,/,/,/,/
Cc1nc(-c2ccccc2)nc2[nH]ccc(=O)c12,.,/,.,/,64,/,2.2,?,.,.,.,.
C=CCn1c(NCc2ccc(OC)cc2O)nc2ccccc21,.,/,.,.,61,.,.,.,.,.,-68,.
COc1ccc(C(=O)C2CCCN(C(=O)c3c4c(nn3C)CCCC4)C2)cc1F (stereo not drawn),.,.,.,/,/,.,/,/,/,/,/,/
Cc1ccc(-c2csc(NC(=O)CN3CCOCC3)n2)cc1,.,.,.,.,.,.,/,/,/,/,/,/
CC(=O)Nc1ccc2c(c1)Cc1c(F)cccc1-2,.,.,.,.,83,.,.,?,.,.,.,.
O=C(c1ccncc1)N(c1ccc(N2CCOCC2)cc1)C(c1ccccc1)c1nc2ccccc2[nH]1 (stereo not drawn),.,/,.,.,47.8,.,.,.,.,.,.,.
SMILES,Wnt bcat act,MITF TRPM1 HTS,SMARCA2 activ,FGF22 binding,esBAF inh,MLL AF4-AF9 inh,esBAF Ring1 qPCR,Fgf4 repress,esBAF Bmi1 qPCR,A549 cytotox,HepG2 cytotox SP,HEK293 cytotox SP
Cc1ccc(C(=O)O/N=C2\CCCc3ccccc32)cc1,/,.,.,/,.,/,/,/,/,/,/,/
N#CC(c1ccccc1O)N1N=C(c2ccccc2)CC1c1ccccc1 (stereo not drawn),.,.,.,.,58,.,.,.,.,.,.,.
C=CCOc1ccc(/C=C/C(=O)OCC(=O)N2CCN(C(C)=O)CC2)cc1,.,.,.,.,.,.,/,/,/,/,/,/
COc1cc(CNc2ccc(N3CCN(C(C)=O)CC3)cc2)ccc1OCc1ccc(F)cc1,.,.,.,.,58,.,2.2,.,.,.,.,.
COc1ccc(Cl)c(-c2cc(C(=O)Nc3ccccc3)[nH]n2)c1,.,/,.,.,97,.,.,?,.,.,.,.
COc1cccc(CNC(=O)[C@H]2[C@H](CO)[C@H]3Cn4c(ccc(-c5cncnc5)c4=O)[C@@H]2N3C(C)=O)c1,/,/,/,.,.,.,/,/,/,/,/,/
CCS(=O)(=O)n1nc(-c2ccc(Cl)cc2)nc1SC,/,.,.,/,56.9,/,.,.,.,.,.,.
CCN(CC)S(=O)(=O)N1CCC(C(=O)NCc2ccc(C)cc2)CC1,.,.,.,/,.,/,/,/,/,/,/,/
C=C(C)CSCc1nc2ccccc2[nH]1,.,.,.,/,.,/,/,/,/,/,/,/
C=CCNc1nc(NCc2ccc(NC(C)=O)cc2)c2sc(-c3ccccc3)cc2n1,.,/,.,.,66,.,/,/,/,-69,-88,-121
Cc1cnc(C(=O)Nc2ccc(N3CCOCC3)cc2)cn1,/,.,.,/,.,/,/,/,/,/,/,/
O=S(=O)(c1ccc2ccccc2c1)N1CCN(S(=O)(=O)c2c(F)cccc2F)CC1,.,.,.,.,80,.,.,?,.,.,.,.
